Measured values reported in the supplement of paper PMC12669032.

Experiments:
Roseburia intestinalis = assay: growth AUC relative to DMSO control (median of replicates) (fraction); higher = more growth (less inhibition), active = hit call of the paper; conditions: 20 µM; 24 h
Outline: (§1)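 Gut bacterial monocultures were grown anaerobically at 37 °C in mGAM, starting at OD600 0.05, with 20 µM compound (1% DMSO) in round-bottom 96-well plates under pierced gas-permeable seals. OD600 was read hourly for 24 h. Area under the growth curve (minimum OD set to 0) was normalised to the plate median of DMSO controls, or to row and column medians on the industrial chemical plate. The value is the median of three biological replicates grown on separate days.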

Streptococcus salivarius = assay: as above; conditions: 20 µM; 24 h
Outline: as §1

| SMILES | growth AUC (Roseburia intestinalis) | growth AUC (Streptococcus salivarius) |
| --- | --- | --- |
| CC(C)(C)c1ccc(CCOc2ncnc3ccccc23)cc1 | 0.901 (inactive) | 0.975 (inactive) |
| CCOP(=S)(OCC)SCSC(C)(C)C | 0.951 (inactive) | 0.996 (inactive) |
| COc1ccc(/C(=C/C(=O)N2CCOCC2)c2ccc(F)cc2)cc1OC | 0.975 (inactive) | 1.04 (inactive) |
| CCOP(=S)(OCC)SCCS(=O)(=O)CC | 0.971 (inactive) | 0.994 (inactive) |
| CCNc1nc(Cl)nc(NC(C)(C)C)n1 | 0.955 (inactive) | 0.986 (inactive) |
| CNC(=O)/C=C(\C)OP(=O)(OC)OC | 1.07 (inactive) | 1.04 (inactive) |
| COc1nc(NC(C)C)nc(NC(C)C)n1 | 0.963 (inactive) | 1.05 (inactive) |
| CCOC(=O)OC1=C(c2cc(C)ccc2C)C(=O)NC12CCC(OC)CC2 (centres undefined) | 0.995 (inactive) | 0.987 (inactive) |
| CC(C)(C)c1cc([N+](=O)[O-])cc([N+](=O)[O-])c1O | 0.802 (inactive) | 0.848 (inactive) |
| CNC(=O)O/N=C(\SC)C(=O)N(C)C | 0.997 (inactive) | 1.02 (inactive) |
| CCc1ccc(C(=O)NN(C(=O)c2cc(C)cc(C)c2)C(C)(C)C)cc1 | 0.945 (inactive) | 0.952 (inactive) |
| CC[C@H]1CCCC(O[C@H]2CC[C@H](N(C)C)[C@@H](C)O2)[C@@H](C)C(=O)C2=C[C@@H]3[C@@H](C=C(C)[C@@H]4C[C@@H](O[C@@H]5O[C@@H](C)[C@H](OC)[C@@H](OC)[C@H]5OC)C[C@@H]34)[C@@H]2CC(=O)O1.CC[C@H]1CCCC(O[C@H]2CC[C@H](N(C)C)[C@@H](C)O2)[C@@H](C)C(=O)C2=C[C@@H]3[C@@H](C=C[C@@H]4C[C@@H](O[C@@H]5O[C@@H](C)[C@H](OC)[C@@H](OC)[C@H]5OC)C[C@@H]34)[C@@H]2CC(=O)O1 (some centres undefined) | 1.03 (inactive) | 0.972 (inactive) |
| OC(c1ccc(Cl)cc1)(c1cncnc1)c1ccccc1Cl (centres undefined) | 1 (inactive) | 0.939 (inactive) |
| Cc1c(F)c(F)c(COC(=O)[C@@H]2[C@H](/C=C(\Cl)C(F)(F)F)C2(C)C)c(F)c1F (mixture of isomers) | 0.986 (inactive) | 0.993 (inactive) |
| Cc1cc(C)nc(NC(=O)NS(=O)(=O)c2ccccc2C(=O)OC2COC2)n1 | 0.985 (inactive) | 0.909 (inactive) |
| COC(=O)[C@@H](C)N(C(=O)Cc1ccccc1)c1c(C)cccc1C | 1.01 (inactive) | 0.958 (inactive) |
| CCOP(=S)(OCC)SCSCC | 0.962 (inactive) | 1.02 (inactive) |
| CCOP(=S)(OCC)SCSc1ccc(Cl)cc1 | 0.939 (inactive) | 1.03 (inactive) |
| O=S(=O)(c1ccc(O)cc1)c1ccc(O)cc1 | 1 (inactive) | 1.04 (inactive) |
| CCc1cccc(C)c1N(C(=O)CCl)C(C)COC (centres undefined) | 1.07 (inactive) | 1.05 (inactive) |
| CCCCN(CCCC)SN(C)C(=O)Oc1cccc2c1OC(C)(C)C2 | 0.942 (inactive) | 1 (inactive) |
| CCNc1nc(NC(C)C)nc(OC)n1 | 0.953 (inactive) | 0.945 (inactive) |
| O=C1C2CC=CCC2C(=O)N1SC(Cl)(Cl)Cl (centres undefined) | 1.01 (inactive) | 1.05 (inactive) |
| COP(=O)(OC)Oc1ccc(S(C)(=O)=O)c(C)c1 | 1.02 (inactive) | 1.01 (inactive) |
| CCCSC(=O)N(CCC)CCC | 0.994 (inactive) | 1.04 (inactive) |
| COP(=S)(OC)Oc1ccc(S(C)=O)c(C)c1 (centres undefined) | 1.07 (inactive) | 0.988 (inactive) |

| SMILES | growth AUC (Roseburia intestinalis) | growth AUC (Streptococcus salivarius) |
| --- | --- | --- |
| COC(=O)COc1cc(Cl)c(Cl)cc1Cl | 0.996 (inactive) | 1.01 (inactive) |
| O=C1C(Cl)=C(Cl)C(=O)c2ccccc21 | 1.13 (inactive) | 0.955 (inactive) |
| CCOCN(C(=O)CCl)c1c(C)cccc1CC | 1.01 (inactive) | 1 (inactive) |
| CCOP(=O)(Sc1ccccc1)Sc1ccccc1 | 0.946 (inactive) | 0.948 (inactive) |
| CO/N=C(/C(=O)OC)c1ccccc1CO/N=C(\C)c1cccc(C(F)(F)F)c1 | 1.06 (inactive) | 0.998 (inactive) |
| CCOP(=S)(OCC)Oc1cc(Cl)c(SC)cc1Cl | 0.994 (inactive) | 1.01 (inactive) |
| CNC(=O)Oc1cc(C)c(S(C)(=O)=O)c(C)c1 | 0.967 (inactive) | 0.945 (inactive) |
| CC(=O)O.NC(N)=NCCCCCCCCNCCCCCCCCN=C(N)N | 0.039 (active) | 0.474 (active) |
| CCSC(=O)N1CCCCCC1 | 1 (inactive) | 1.01 (inactive) |
| COCC(=O)N(c1c(C)cccc1C)[C@@H](C)C(=O)OC | 0.997 (inactive) | 0.999 (inactive) |
| C[C@@H](Oc1ccc(Oc2ccc(C(F)(F)F)cn2)cc1)C(=O)O | 0.99 (inactive) | 1.05 (inactive) |
| CCCOC(=O)c1ccccc1C(=O)OCCC | 1.1 (inactive) | 1.01 (inactive) |
| Cc1cc(Cl)ccc1O | 1.01 (inactive) | 1.04 (inactive) |
| COc1cc(OC)nc(NC(=O)[N-]S(=O)(=O)c2ncccc2OCC(F)(F)F)n1.[Na+] | 1.01 (inactive) | 0.885 (inactive) |
| CCOP(=S)(OCC)SCSP(=S)(OCC)OCC | 1.09 (inactive) | 0.958 (inactive) |
| CC(C)(C)c1ccc(CSc2cnn(C(C)(C)C)c(=O)c2Cl)cc1 | 0.979 (inactive) | 0.986 (inactive) |
| Nc1ccncc1 | 0.981 (inactive) | 0.981 (inactive) |
| CCCSP(=O)(OCC)Oc1ccc(Br)cc1Cl (centres undefined) | 1.01 (inactive) | 1.01 (inactive) |
| COP(N)(=O)SC (centres undefined) | 1 (inactive) | 0.996 (inactive) |
| CCN(CC)c1c([N+](=O)[O-])cc(C(F)(F)F)c(N)c1[N+](=O)[O-] | 0.984 (inactive) | 1.03 (inactive) |
| N#Cc1nn(-c2c(Cl)cc(C(F)(F)F)cc2Cl)c(N)c1S(=O)C(F)(F)F (centres undefined) | 0.914 (inactive) | 0.811 (inactive) |
| CCSC(=O)N(CC)C1CCCCC1 | 1.07 (inactive) | 0.948 (inactive) |
| ClC1=C(Cl)C2(Cl)[C@H]3[C@@H]4O[C@@H]4[C@H](Cl)[C@H]3C1(Cl)C2(Cl)Cl (single isomer, unassigned; isomer b) | 0.894 (inactive) | 0.961 (inactive) |
| Oc1ccc(Cl)c(Cl)c1Cl | 1.05 (inactive) | 0.96 (inactive) |
| CCSCc1ccccc1OC(=O)NC | 1.01 (inactive) | 1.02 (inactive) |
| CCOP(=S)(OCC)SCS(=O)CC (centres undefined) | 0.995 (inactive) | 0.976 (inactive) |

| SMILES | growth AUC (Roseburia intestinalis) | growth AUC (Streptococcus salivarius) |
| --- | --- | --- |
| CCOP(=S)(OCC)SCS(=O)(=O)C(C)(C)C | 1.02 (inactive) | 0.984 (inactive) |
| CC(C1CC1)C(O)(Cn1cncn1)c1ccc(Cl)cc1 (mixture of isomers) | 1.06 (inactive) | 0.973 (inactive) |
| COc1ccccc1N | 1.03 (inactive) | 0.998 (inactive) |
| CN(C)C(CSS(=O)(=O)c1ccccc1)CSS(=O)(=O)c1ccccc1 | 1.02 (inactive) | 0.973 (inactive) |
| O=C(O)COc1cc(Cl)c(Cl)cc1Cl | 0.966 (inactive) | 1.02 (inactive) |
| Clc1cccc(C(Cl)(Cl)Cl)n1 | 1 (inactive) | 0.959 (inactive) |
| CCNc1nc(NC(C)(C)C)nc(SC)n1 | 1.07 (inactive) | 0.984 (inactive) |
| O=[N+]([O-])c1cc(C(F)(F)F)c(Cl)c([N+](=O)[O-])c1Nc1ncc(C(F)(F)F)cc1Cl | 0.989 (inactive) | 0.822 (inactive) |
| CCNc1nc(Cl)nc(NC(C)C)n1 | 1.09 (inactive) | 0.966 (inactive) |
| CCCOP(=S)(OCCC)SCC(=O)N1CCCCC1C (centres undefined) | 0.992 (inactive) | 0.953 (inactive) |
| CC(C)N(C(=O)COc1nnc(C(F)(F)F)s1)c1ccc(F)cc1 | 1.01 (inactive) | 0.949 (inactive) |
| CCSCCSP(=S)(OC)OC | 1.03 (inactive) | 1.02 (inactive) |
| CCCOCCN(C(=O)CCl)c1c(CC)cccc1CC | 0.947 (inactive) | 0.952 (inactive) |
| CON(C)C(=O)Nc1ccc(Cl)cc1 | 1.02 (inactive) | 1.04 (inactive) |
| CC(C)(C)N(NC(=O)c1ccc(Cl)cc1)C(=O)c1ccccc1 | 1.08 (inactive) | 0.987 (inactive) |
| CCNc1nc(NC(C)C(C)C)nc(SC)n1 (centres undefined) | 1.04 (inactive) | 0.97 (inactive) |
| CNC(=O)O/N=C/C(C)(C)SC | 1.03 (inactive) | 1.06 (inactive) |
| O.[Br-].[Br-].c1cc[n+]2c(c1)-c1cccc[n+]1CC2 | 1.04 (inactive) | 1.01 (inactive) |
| Clc1ccc(Cl)c(Cl)c1 | 0.989 (inactive) | 1.01 (inactive) |
| Cc1cc(Cl)ccc1OC(C)C(=O)O (centres undefined) | 1.03 (inactive) | 1.01 (inactive) |
| N#Cc1cc(Br)c(O)c(Br)c1 | 0.953 (inactive) | 0.959 (inactive) |
| Oc1cc(Cl)c(Cl)cc1Cl | 0.906 (inactive) | 0.95 (inactive) |
| Nc1c(Cl)c(Cl)c(Cl)c(Cl)c1Cl | 0.986 (inactive) | 0.983 (inactive) |
| C#CCOc1ccc(CCNC(=O)C(OCC#C)c2ccc(Cl)cc2)cc1OC (centres undefined) | 0.959 (inactive) | 0.984 (inactive) |
| [CH3][Hg][Cl] | 1.05 (inactive) | 0.848 (inactive) |
